High-throughput results as filed in PubChem.
D2 PAM-1 = HTS Assay for Positive Allosteric Modulators of the Human D2 Dopamine Receptor: Primary Screen for Potentiators. D(2) dopamine receptor (Homo sapiens), P14416. AID 485347, 2010. potentiation, % at 10 µM. 0.34% of 340,000 active. HEK293 T-REx D2, calcium flux, EC20 dopamine potentiation;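 active means potentiation over 3 SD above the plate norm, cut at about 30% in these data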; further: 0% is about no effect
Target sequence (P14416 whole entry, looked up): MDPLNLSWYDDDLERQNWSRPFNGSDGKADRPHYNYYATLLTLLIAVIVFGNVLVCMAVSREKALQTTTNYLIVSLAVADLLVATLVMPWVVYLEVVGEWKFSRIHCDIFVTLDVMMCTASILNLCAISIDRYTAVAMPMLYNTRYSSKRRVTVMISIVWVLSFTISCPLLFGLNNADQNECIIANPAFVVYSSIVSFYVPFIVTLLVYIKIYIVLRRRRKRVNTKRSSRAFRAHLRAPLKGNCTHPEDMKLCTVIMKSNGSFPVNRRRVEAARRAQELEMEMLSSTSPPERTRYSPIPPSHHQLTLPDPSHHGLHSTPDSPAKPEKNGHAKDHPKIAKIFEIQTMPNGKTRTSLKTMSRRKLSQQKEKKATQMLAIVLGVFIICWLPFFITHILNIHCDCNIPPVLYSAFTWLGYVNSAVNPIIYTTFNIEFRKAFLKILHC
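Cells plated with tetracycline inducer and held overnight at 30 C; calcium dye loaded 30–90 min at room temperature; baseline taken, compound added and read 180 s; EC20 dopamine then added and read 180 s.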
D2 ag-1 = HTS Assay for Allosteric Agonists of the Human D2 Dopamine Receptor: Primary Screen for Agonists. activation, % at 2 µM. HEK293 T-REx D2 cells, calcium flux agonist mode. 0.53% of 340,000 active;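 active means activation over 3 SD above normal in the single-dose calcium agonist read, cut at about 30% in these data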; further: 0% is about no effect
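Agonism scored from kinetic calcium signal (1 read/sec, 180 s) following compound pin transfer, after a 10 s baseline. Cells: HEK293 Trex line expressing inducible D2 receptor coupled to calcium, dye-loaded after overnight culture at 30 C.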
D2 antagonist = HTS Assay for Allosteric Antagonists of the Human D2 Dopamine Receptor: Primary Screen for Antagonists. HEK293 TREx D2 cells, calcium flux, dopamine EC80. inhibition, % at 10 µM. 2% of 340,000 active. D(2) dopamine receptor (Homo sapiens), P14416; in the data active means inhibition above about 30%; inactive means below that, where a call was filed; further: 0% is about no effect
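In this primary screen, negative modulation is detected by tracking calcium flux after an EC80 dopamine challenge in inducible HEK293 T-REx D2 cells preexposed to test compound for 180 s.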
D2 ag-2 = Beta-Arrestin HTS for Positive Allosteric Modulators of the Human D2 Dopamine Receptor: Agonists; D(2) dopamine receptor (Homo sapiens), P14416; DiscoveRx PathHunter D2 beta-arrestin, luminescence, 90 min; 100% = 57 uM dopamine signal; activation, % (test concentration not listed); 0.084% of 360,000 active; in the data active means activation above about 40%; inconclusive means between about 15% and that limit
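Agonist mode: compounds alone added to overnight-plated D2 PathHunter cells for 90 min at 37 C, with 57 uM final dopamine (EC100) defining full response. Beta-arrestin recruitment detected by chemiluminescent reagent, read after 1 h at ambient temperature.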
D2 PAM-2 = Beta-Arrestin HTS for Positive Allosteric Modulators of the Human D2 Dopamine Receptor: Potentiators. DiscoveRx D2 beta-arrestin cells, luminescence, 90 min; 100% = 57 uM dopamine signal. potentiation, % (test concentration not listed). 0.23% of 360,000 active; in the data active means potentiation above about 50%; inconclusive means mostly about 30% to 49%
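D2 cells co-treated with compound plus 50 nM dopamine (EC20) for 90 min at 37 deg C to detect potentiation. Beta-arrestin recruitment was read as enzyme-fragment luminescence after 1 h at ambient temperature. Full response was set by 57 uM dopamine.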
D3 arrestin ag = qHTS of D3 Dopamine Receptor Agonist: D3 Dopamine Receptor B-arrestin Agonist Confirmatory Assay. shares compounds with D2 ag-1. DiscoveRx D3 beta-arrestin cells, luminescence, 90 min. Potency, µM (top dose mostly 76.9 µM), for inactives: at the top dose activation, hits mostly activators. 4% of 2,300 active. AID 720506, 2013;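 further: potency means the concentration at half of the fitted maximal effect; 100% = dopamine control response; nearly all actives have a fitted effect of over 70% in size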
D2 ag-3 = qHTS of D3 Dopamine Receptor Agonist: D2 Dopamine Receptor B-arrestin Agonist Counterscreen; shares compounds with D2 ag-1; DiscoveRx PathHunter D2 beta-arrestin, luminescence, 90 min; response scale: percent relative to full dopamine signal; Potency, µM (titrated, usually from 76.9 µM), inactives show top-dose activation, most hits filed as activators; 5.9% of 2,300 active; AID 720507, 2013; further: potency means the concentration at half of the fitted maximal effect; % of control where 0% means no effect; nearly all actives have a fitted effect of over 70% in size
Numbers without * were called inactive; u = inconclusive; x = no result given. Most compounds without a hit are left out; they make up all but 2.4% or so of the library. Unless noted, the call rests on the fitted dose curve; in most records, active means well fitted activation curve with a large enough effect; inconclusive means small, poorly fitted or top-dose-only effect; inactive means flat fitted curve, though single readings scatter.

SMILES	D2 PAM-1	D2 ag-1	D2 antagonist	D2 ag-2	D2 PAM-2	D3 arrestin ag	D2 ag-3
O=C(NCc1ccc(Cl)cc1)C1(c2cccs2)CCOCC1	11.7	0.3	x	x	x	x	x
O=C(CCSc1ccc(Cl)cc1)NCc1ccncc1	-1.7	0.7	-2.6	-0.8	-10.3	x	x
COc1cc(C=NCC2OCCc3ccccc32)cc(OC)c1 (stereo not drawn)	-12.5	41.7*	-4.0	5.5	-6.7	11.7%	8.8%
Cc1ccc2c(c1)N(CC(=O)NCCc1c[nH]c3ccccc13)C(=O)CO2	60.2*	0.7	12.0	-0.7	-2.4	x	x
O=C(CCN1CCN(c2ccccc2)CC1)N/N=C/c1ccccc1OC(F)F	-21.9	74.7*	87.7*	u	9.4	-5.4%	u
O=C(NCc1ccncc1)c1ccc(NS(=O)(=O)c2ccc(F)cc2)cc1	x	x	x	0.9	-8.2	-3.1%	-4.6%
C=CCN=c1scc(-c2ccco2)n1/N=C/c1ccc(O)c(O)c1O	-34.1	74.2*	88.1*	90.0*	101.1*	39.8µM*	35.5µM*
CCOc1ccc(CN2CCN(C(=O)c3ccco3)CC2)cc1	x	x	x	54.3*	57.2*	u	4.47µM*
O=C(CSc1nc2ccccc2nc1Cc1ccccc1)N1CCCc2ccccc21	-0.7	0.4	x	x	x	x	x
O=C(NCc1ccccc1)c1nncc(-c2ccccc2)n1	-2.5	-0.3	9.2	-4.6	-14.9	1.9%	-3.7%
CC(C)(C)OC(=O)N[C@H]1C=C[C@@H](OC(=O)CC(=O)OCC(F)(F)F)C1	x	x	x	-3.1	x	x	x
c1ccc(CCNCCOc2ccccc2)cc1	-25.3	56.1*	48.1*	13.6	-6.9	0.5%	11.1%
O=[N+]([O-])c1ccc(OCC(O)CN2CCN(c3ccccc3F)CC2)cc1 (stereo not drawn)	-25.8	78.8*	90.6*	u	-15.0	u	u
Cc1ccc(S(=O)(=O)N2CCOCC2)cc1NC(=O)CNCC1CCCCC1	-15.5	52.8*	49.8*	u	-2.1	u	u
COc1ccc(C=NCC2OCCc3ccccc32)cc1OC (stereo not drawn)	-23.0	46.5*	-3.5	-2.0	-0.1	7.7%	13.0%
O=C(c1cccs1)N(Cc1ccco1)C1CCS(=O)(=O)C1 (stereo not drawn)	-19.9	58.4*	40.8*	u	20.8	16.6%	24.8%
Cc1ccc(C(=O)C(C)OC(=O)CNS(=O)(=O)c2ccc(C)cc2)cc1 (stereo not drawn)	-4.1	-0.2	2.7	-1.0	2.2	x	x
CCc1cccc(-n2c(=O)c3cccnc3n2CC(=O)NCc2ccc(C)cc2)c1	-3.5	0.6	x	x	x	x	x
CC(C)N=c1scc(-c2ccco2)n1/N=C/c1ccc(O)c(O)c1	-3.3	2.7	3.1	9.4	14.8	x	x
O=c1c2cccnc2[nH]c(=S)n1CCCN1CCN(c2ccc(F)cc2)CC1	-23.8	53.7*	100.8*	12.5	-30.0	4.7%	13.9%
[O-]/C(=C(\C(=S)Nc1ccccc1F)[n+]1ccccc1)c1ccc(OC(F)F)cc1	1.2	0.4	-7.5	-2.9	-4.9	x	x
O=C(O)CC(NC(=O)C1CCCCC1)c1cc([N+](=O)[O-])ccc1Cl (stereo not drawn)	2.8	0.3	-14.4	-4.7	-4.3	x	x
Cc1nn(-c2ccccc2)c(C)c1/C=C/C(=O)OCC(=O)Nc1ncc(Cl)cc1Cl	-0.1	-0.6	-1.9	-0.9	8.2	x	x
